Assay results taken from PubChem BioAssay (EPA / NIEHS).
The source made the active and inactive calls. Rule for the calls: active = hit-call score of the fitted dose curve at least 0.9, where 1 is the maximum; inactive = score below 0.9.

biological target: X-box-binding protein 1 (Homo sapiens) (UniProt P17861); assay: ATG_Xbp1_CIS: Attagene CIS-FACTORIAL HepG2 Assay for human X-box Binding Protein 1 (XBP1) (AID 2282972); conditions: HepG2 XBP1 cis-element reporter, Attagene multiplex; actives raise or lower the signal
Protocol: ATG_CIS is a cell-based, multiplexed-readout assay that uses HepG2, a human liver cell line, with measurements taken at 24 hours after chemical dosing in a 24-well plate.ATG_Xbp1_CIS is one of 52 assay component(s) measured or calculated from the ATG_CIS assay. It is designed to make measurements of mRNA induction, a form of inducible reporter, as detected with fluorescence intensity signals by Reverse transcription polymerase chain reaction (RT-PCR) and Capillary electrophoresis technology.Data from the assay component ATG_Xbp1_CIS was analyzed into 1 assay endpoint. This assay endpoint, ATG_Xbp1_CIS, was analyzed with bidirectional fitting relative to DMSO as the negative control and baseline of activity. Using a type of inducible reporter, measures of mRNA for gain or loss-of-signal activity can be used to understand the reporter gene at the transcription factor-level as they relate to the gene XBP1. Furthermore, this assay endpoint can be referred to as a primary readout, because this assay has produced multiple assay endpoints where this one serves a reporter gene function. To generalize the intended target to other relatable targets, this assay endpoint is annotated to the dna binding intended target family, where the subfamily is basic leucine zipper.
Human liver HepG2 cells are transiently transfected with multiple reporter transcription units (MRTUs) in 6-well plates using FuGene 6 reagent (Roche; 3 ml FuGene/1 mg DNA). The MRTU constructs are regulated by a cis-regulating element (promoter). […] A major difference between the CIS and TRANS system is that in CIS activities of endogenous TFs are measured, whereas the TRANS assay evaluates changes in activities of exogenous, chimeric NR-Gal4 proteins. […] At the end of 24 hour incubation, total RNA was isolated using TriZol reagent (Invitrogen). The isolated RNA is then reverse-transcribed using oligo(dT) primer and Mo-MLV reverse transcriptase (Invitrogen) with DNAse I (Ambion) treatment for 30 min. The one-tenth of the produced cDNA was amplified by PCR using Taq DNA polymerase (Invitrogen) and two reporter sequence-specific primers. The PCR products were fluorescently labeled by primer extension with 6-arboxyfluorescein (6-FAM) 5'-labeled reporter sequence-specific primer (2 min at 95 C, 20 s at 68 C and 10 min at 72 C) and these products were digested with 5U of HpaI (New England Biolabs) for 2h at 37 C. The fragments were purified using Qiaquick PCR columns (Qiagen), analyzed on an ABI 3130xL genetic analyzer (Applied Biosystems) with peak positions identified by using a set of X-rhodamine (ROX)-labeled MapMarker1000 molecular weight standards (BioVentures). The raw capillary electrophoresis data was processed using Attagraph software (Attagene).

Sequence of X-box-binding protein 1 (Homo sapiens) (P17861 whole entry, looked up): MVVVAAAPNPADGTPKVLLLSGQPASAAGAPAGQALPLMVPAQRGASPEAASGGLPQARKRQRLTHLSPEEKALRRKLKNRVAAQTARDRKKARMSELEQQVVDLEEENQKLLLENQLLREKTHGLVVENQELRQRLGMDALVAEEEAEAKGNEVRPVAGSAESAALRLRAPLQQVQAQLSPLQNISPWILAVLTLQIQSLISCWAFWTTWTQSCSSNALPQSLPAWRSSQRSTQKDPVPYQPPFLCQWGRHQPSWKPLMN

Compound	outcome	AC50
O=S(=O)(O)CCC(F)(F)C(F)(F)C(F)(F)C(F)(F)C(F)(F)C(F)(F)C(F)(F)C(F)(F)F	inactive	–
C=CCOC(=O)CC(C)C	inactive	–
CC(C)=CCCC(C)O (stereo not given)	inactive	–
CCN(CC)c1ccc(C=O)cc1	inactive	–
Nc1cccnc1N	inactive	–
COCCC(=O)OC	inactive	–
O=C(O)C(F)(F)OC(F)(F)C(F)(F)OC(F)(F)C(F)(F)OC(F)(F)F	inactive	–
O=S(=O)(OCC(F)(F)F)C(F)(F)C(F)(F)C(F)(F)C(F)(F)F	inactive	–
OC(O)C(F)(F)C(F)(F)F	inactive	–
CCc1ccc(C)nc1	inactive	–
NCC(F)(F)C(F)(F)C(F)(F)C(F)(F)C(F)(F)C(F)(F)C(F)(F)C(F)(F)F	inactive	–
CCN(CCO)S(=O)(=O)C(F)(F)C(F)(F)C(F)(F)C(F)(F)C(F)(F)C(F)(F)C(F)(F)C(F)(F)F	–	29.8 µM (active)
Cc1ccc(S(=O)(=O)C(I)I)cc1	–	7.84 µM (active)
CO[Si](C)(CCC(F)(F)C(F)(F)C(F)(F)C(F)(F)C(F)(F)C(F)(F)F)OC	inactive	–
O=C(c1ccccc1)c1ccc(Cl)cc1	inactive	–
Oc1ccc2c(c1)CCC2	inactive	–
FC(F)(F)C(F)(F)C(F)(F)C(F)(F)C(F)(F)C(F)(F)CC[Si](Cl)(Cl)Cl	inactive	–
CCC(=O)OC(C)c1ccccc1 (stereo not given)	inactive	–
O=C1C=CC(=O)N1c1ccccc1	inactive	–
OCC(F)(F)C(F)(F)C(F)(F)C(F)(F)C(F)(F)C(F)(F)CO	inactive	–

Compound	outcome	AC50
Cc1cnccn1	inactive	–
O=C(Cl)C(F)(F)C(F)(F)C(F)(F)C(F)(F)C(F)(F)C(F)(F)F	inactive	–
CC(C)OC=O	inactive	–
Cc1cccc(C)n1	inactive	–
CN(C(=O)C(F)(F)C(F)(F)C(F)(F)F)[Si](C)(C)C	inactive	–
CCCCCCCCCCCCCC[P+](CCCC)(CCCC)CCCC	–	0.834 µM (active)
O=C(O)C(F)(F)C(F)(F)C(F)(F)OC(F)(F)F	inactive	–
O=C=Nc1cccc2c(N=C=O)cccc12	inactive	–
CN(C)C(C)(C)CO	inactive	–
CO[Si](CCCOCC1CO1)(OC)OC (stereo not given)	inactive	–
OCC(O)CC(F)(F)C(F)(F)C(F)(F)C(F)(F)F (stereo not given)	inactive	–
CCc1cc(Cc2cc(CC)c(N)c(CC)c2)cc(CC)c1N	–	38.3 µM (active)
Cc1cc(C)c(O)c(C(C)(C)C)c1	inactive	–
O=S(=O)(O)CCC(F)(F)C(F)(F)C(F)(F)C(F)(F)F	inactive	–
CCOCOCC	inactive	–
FC(F)(F)C(F)(F)C(F)(F)C(F)(F)C(F)(F)C(F)(F)C(F)(F)CCI	inactive	–
CCC(Cc1c(I)cc(I)c(N)c1I)C(=O)O (stereo not given)	inactive	–
O=C1C=CC(=O)N1c1ccc(Cc2ccc(N3C(=O)C=CC3=O)cc2)cc1	–	42.6 µM (active)
C=CC(=O)OCC(F)(F)C(F)(F)C(F)(F)COC(=O)C=C	inactive	–
N#Cc1ccccc1O	inactive	–
